Assay results published in PubChem BioAssay (NCI).
Values joined by “and” are separate entries in the source; they are usually repeats but may differ in a detail not shown here. Equal values may be shown once. This is part of a sample that, as a whole, favours compounds with a hit. Of some 83,000 tested, about 20% had one in any assay.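 Assay: single dose, 48 h. Readout: percent growth (0 = no net growth; negative = cell death). Active: <10.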 Active and inactive are the calls of the source. Where a SMILES comes first, the peptide text is derived from it. [ ]: non-standard residue; d: D form. ξ: configuration not given here. ξV = CC(C)C(N)C(=O)O

What follows are compounds tested on A498 renal (assay: NCI-60 one-dose screen, 48 h (100 = growth as untreated, 0 = no growth, -100 = all killed)). Settings: 0.0025 µM.
Experimental: Growth inhibition of the A498 human tumor cell line is measured as a screen for anti-cancer activity. Cells are grown in 96 well plates and exposed to the test compound for 48 hours. Compounds are tested at a single concentration, which is 10^-5 M for most compounds. The reported endpoint is percent growth (GI% or GIPRCNT), where numbers from 0 - 100% represent growth inhibition, and numbers from -100% - 0 represent cell death. For example, a value of 40 represents 60% growth inhibition. A value of 0 means no net growth occurred over the course of the experiment. A value of -40 indicates 40% of cells at the beginning of the experiment died by the end of the experiment. A value of -100 means all cells are dead at the end of the experiment.
NCI-60 Human Tumor Cell Lines Screen was performed using the standard one-dose NCI protocol, which is described in more detail at https://dtp.cancer.gov/discovery_development/nci-60/default.htm.
Compounds with GIPRCNT values below 10 were considered active. Activity score was based on GIPRCNT using the following formula: […]
Score is 0 for GIPRCNT values of 100 or above, 50 for GIPRCNT values of 0, and 100 for GIPRCNT values of -100.

SMILES | growth
COc1cccc2c1C(=O)c1c(O)c3c(c(O)c1C2=O)C[C@@](O)(C(=O)CO)C[C@@H]3OC1CC(N)C(O)C(C)O1 (stereo not given in full) | 93.5% (inactive)

Same assay, conditions: 1 µM

SMILES | growth
COc1cccc2c1C(=O)c1c(O)c3c(c(O)c1C2=O)C[C@@](O)(C(=O)CO)C[C@@H]3OC1CC(N)C(O)C(C)O1 (stereo not given in full) | 76.5% (inactive)

Same assay, conditions: 2.5 µM

SMILES | growth
COc1cccc2c1C(=O)c1c(O)c3c(c(O)c1C2=O)C[C@@](O)(C(=O)CO)C[C@@H]3OC1CC(N)C(O)C(C)O1 (stereo not given in full) | 52.6% (inactive)

Same assay, conditions: 10 µM

SMILES | growth
NC(=O)SCC(=O)NNc1ccccc1 | 93.7% (inactive)
NNc1ccc2ccccc2c1 | 88.5% (inactive)
Clc1cc(Cl)c(Cl)nn1 | 109% (inactive)
O=[N+]([O-])C1=C(c2ccccc2)SC=C(c2ccccc2)S1 | 84% (inactive)
CCN1/C(=C/C=C/C=C/c2sc3ccccc3[n+]2CC)Sc2ccccc21 | 9.48% (active)
CCCC1CCC(=C2C(=O)CCC2=O)O1 (stereo not given) | 108% (inactive) and 105% (inactive)
O=c1ccn(C2CC(O)C(COC(c3ccccc3)(c3ccccc3)c3ccccc3)O2)c(=O)[nH]1 (stereo not given) | 98.6% (inactive)
Oc1ccc(N=Nc2ccccn2)c(O)c1 | 59.2% (inactive)
CCC(C)(C)c1cc(O)c(C(C)(C)CC)cc1O | 50.1% (inactive)
O=C(O)COc1ccc(OCC(=O)O)cc1 | -14.2% (active)
CC[N+](CC)=c1ccc2nc3c(cc(N)c4ccccc43)oc-2c1 | -76.4% (active)
O=C(/C=C/c1ccccn1)c1ccccc1 | 78.9% (inactive)
Nc1c2ccccc2nc2ccccc12 | -0.261% (active) and 37.5% (inactive) and 18.3% (inactive)
Cc1cc(O)c(C(C)C)cc1Cl | 118% (inactive)
O=C(Nc1ccc(C(=O)O)c(O)c1)c1ccccc1 | 121% (inactive) and 139% (inactive)
COc1cccc2c1C(=O)c1c(O)c3c(c(O)c1C2=O)C[C@@](O)(C(C)=O)C[C@@H]3OC1CC(N)C(O)C(C)O1 (stereo not given in full) | -71.7% (active)
O=C1NC(=O)c2cc([N+](=O)[O-])ccc21 | 99.2% (inactive)
CCO/C=C1\SC(=S)N(c2cccc(O)c2)C1=O | 118% (inactive)

SMILES | growth
OCC1OC(n2cnc3c(=S)nc[nH]c32)C(O)C1O (stereo not given) | 105% (inactive) and 119% (inactive)
CC1=CC(C)=Nc2ccc(Cl)cc2N1 | 106% (inactive)
CN(C)C(=S)SC(=S)N(C)C | 94.7% (inactive)
CC(C)C(NC(=O)CN)C(=O)O (stereo not given) (H-Gly-[ξV]-OH) | 102% (inactive) and 99.9% (inactive)
CC(=O)Nc1cc(C)ccc1C | 83.8% (inactive)
O=C(/C=C/c1cccnc1)c1ccccc1 | 89.7% (inactive)
CC(=O)OCC(OC(C)=O)C(OC(C)=O)C(OC(C)=O)C(OC(C)=O)C(/C=N/Nc1ccccc1)=N/Nc1ccccc1 (stereo not given) | 83.4% (inactive)
CCCCCCCCCCCC[N+](C)(C)Cc1ccccc1 | 79% (inactive)
NNc1c2ccccc2nc2ccccc12 | 49.3% (inactive)
CS(=O)(=O)OC1CC(n2ccc(=O)[nH]c2=O)OC1COC(c1ccccc1)(c1ccccc1)c1ccccc1 (stereo not given) | 107% (inactive)
Cc1nc(N=C(N)N)nc2ccc3ccccc3c12 | 32.9% (inactive)
CC(C)(C)CC(C)(C)c1ccc(OCCO)cc1 | 115% (inactive)
COc1c(O)cc2oc3cc(O)c(CC=C(C)C)c(O)c3c(=O)c2c1CC=C(C)C | 97.2% (inactive)
O=C1C=CC(=CC=C2C=CN(CCCCCCCCCCCO)C=C2)C=C1 | 95.1% (inactive)
COC1OCC(O)C(O)C1O (stereo not given) | 84.5% (inactive)
CCCCCCCCCCCCSC(=NC)NC | 72.3% (inactive)
CN1CCN(CCCN2c3ccccc3Sc3ccc(C(F)(F)F)cc32)CC1 | 70.2% (inactive)
Nc1ccc2cc3ccc(N)cc3nc2c1 | 85.6% (inactive) and 1.64% (active)

Same assay, conditions: 100 µM

SMILES | growth
O=c1ccn(C2CC(O)C(COC(c3ccccc3)(c3ccccc3)c3ccccc3)O2)c(=O)[nH]1 (stereo not given) | 102% (inactive)
